Several values for one entry are separate records, joined by “and”; a condition that tells them apart may be missing. Equal values may be shown once. The campaign covered roughly 360,000 compounds. About 1,200 (0.33%) were called active.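 The calls were made as follows: active = activation above the run's mean compound activation plus 3 SD (cut at about 16% in these data); inactive = the rest.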 For the sample, actives were picked, then their nearest neighbours and some compounds at random.
Target: Muscarinic acetylcholine receptor M1 (Homo sapiens) (UniProt P11229)
Sequence (P11229 whole entry, looked up): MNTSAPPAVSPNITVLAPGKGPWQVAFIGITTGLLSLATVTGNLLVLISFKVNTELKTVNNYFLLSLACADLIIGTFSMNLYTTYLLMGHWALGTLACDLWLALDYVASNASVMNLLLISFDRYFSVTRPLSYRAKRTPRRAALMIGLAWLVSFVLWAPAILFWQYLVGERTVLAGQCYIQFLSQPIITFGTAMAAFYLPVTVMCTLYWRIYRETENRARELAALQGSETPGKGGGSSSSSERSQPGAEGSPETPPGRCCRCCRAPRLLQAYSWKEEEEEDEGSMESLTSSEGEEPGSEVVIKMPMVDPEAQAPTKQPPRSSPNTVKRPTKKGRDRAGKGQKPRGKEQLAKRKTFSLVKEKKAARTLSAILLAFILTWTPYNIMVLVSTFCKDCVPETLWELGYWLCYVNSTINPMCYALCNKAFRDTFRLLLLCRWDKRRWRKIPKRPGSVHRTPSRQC
Experiment: human M1 muscarinic receptor agonists, primary screen, Fluo-8 calcium fluorescence, CHO-K1 cells, HTS (AID 588814);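 also: peak over basal fluorescence ratio within a 140 s kinetic read after compound addition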
Settings: CHO-K1 hM1, Fluo-8 calcium fluorescence, agonist mode; at 3 µM; hits give high values; 0% DMSO, 100% acetylcholine EC100

Compound	activation
CSCc1cc(N(C)C)nc(SCc2ccc(Cl)cc2Cl)n1	1.65% (inactive)
CCN1CCc2nc(NC(=O)c3cc(F)c(F)cc3Cl)sc2C1	-7.11% (inactive)
c1ccc(CCC2=NCCn3cccc32)cc1	-1.99% (inactive) and -6.48% (inactive)
O[C@H]1C[C@H](c2ccc(Cl)cc2)N(Cc2cccs2)C[C@@H]1n1cc(C2CC2)nn1	1.89% (inactive)
Cc1ccc(C2(C)NC(=O)N(CC(=O)N3CC(=O)Nc4ccccc43)C2=O)cc1 (stereo not drawn)	-1.27% (inactive)
CC1(C(=O)NS(=O)(=O)c2cccc(F)c2)CCN1C(=O)Cc1ccc(Cl)cc1Cl (stereo not drawn)	-1.39% (inactive)
CCc1nc2ccc(C(=O)Nc3ccc(OC)c(OC)c3)cn2c1N(C)C(=O)c1cccc(OC)c1	-2.95% (inactive)
CC(=O)Nc1cc(-c2ccccc2F)cn2c(-c3cccc(C(F)(F)F)c3)cnc12	-3.25% (inactive)
CC(C)(C)OC(=O)NC(Cc1ccccc1)C(=O)NC(CSC1CCCCO1)C(=O)NN (stereo not drawn)	-3.12% (inactive)
Cc1ccc(S(=O)(=O)N(CC(=O)Nc2cccnc2)c2ccc(Br)cc2)cc1	-0.74% (inactive)
COc1ccc(N/N=C2/CCCCC2=O)cc1	-3.78% (inactive)
O=C(OCC(=O)N1CCCCCC1)c1cccc(Cl)c1Cl	-4.74% (inactive)
NS(=O)(=O)c1ccc(NC(=O)COC(=O)c2ccco2)cc1	-0.06% (inactive)
CN(CCc1ccccc1)C(=O)c1cccc(NC(=O)Cc2cccc(NC(=O)C3CCCN(C(=O)CCc4ccccc4)C3)c2)c1 (stereo not drawn)	-7.79% (inactive)
Cc1cc(N/C=C\C(=O)c2ccc(Cl)c(Cl)c2)no1	-3.12% (inactive)
O=C(NNC(=S)NCc1ccccc1)c1ccc(OC(F)F)cc1	-4.38% (inactive)
C=CCn1c(SCc2c(C(=O)OC)sc(N)c2C(=O)OC)nnc1-c1ccc(Cl)cc1	0% (inactive)
O=C(CCNS(=O)(=O)c1ccc(Br)s1)NCc1ccccc1Cl	-1.35% (inactive)
C[C@]12CCC(=O)C=C1C=CC1C2CC[C@@]2(C)C1CC[C@@]21CCC(=O)O1 (stereo partly drawn)	-6.36% (inactive)
NS(=O)(=O)c1ccc(NC(=O)COC(=O)c2c3c(nc4ccccc24)/C(=C\c2ccc4c(c2)OCO4)CCC3)cc1	62.8% (active)
Cc1ccc(C(C)C)c(OCc2nnc(SCC(=O)Nc3nccs3)n2C)c1	-4.42% (inactive)

Compound	activation
Cc1occc1-c1nnc(SCC(=O)NC2(C#N)CCCC2)n1C	-1.84% (inactive)
COC(=O)c1cc(C(=O)NC(C)C2CC3CCC2C3)cc([N+](=O)[O-])c1 (stereo not drawn)	-7.37% (inactive)
COc1ccc(CNC(=O)c2nnn(CC(=O)Nc3cc(C)cc(C)c3)c2N)cc1	-1.24% (inactive)
CCN(CC)c1ccc(C2C3CCCCC3(O)CCN2CC(=O)Nc2ccccc2)cc1 (stereo not drawn)	-4.34% (inactive)
CN(CC(=O)NCCN1CCOCC1)S(=O)(=O)c1ccc(F)cc1	-1.7% (inactive)
CCc1nc2ccc(C(=O)Nc3cccc(OC)c3)cn2c1N(CCC(C)C)CCN(C)C	29.4% (active)
O=C(c1ccc(CS(=O)(=O)c2ccccc2)o1)N1CCN(c2ccccc2)CC1	-1.41% (inactive)
O=S(=O)(Nc1ccc(Cl)cn1)c1cnc(Cl)c(Br)c1	-0.28% (inactive)
Cc1nc(C(F)(F)F)ccc1C(=O)N1CCC1(C)C(=O)NS(=O)(=O)c1ccccc1Cl (stereo not drawn)	-0.92% (inactive)
O=C(CCCN=C1NS(=O)(=O)c2ccccc21)OCC(=O)c1ccc(F)c(F)c1	27% (active)
O=C(CSc1nnc2c(n1)[nH]c1ccccc12)NC1CCCCC1	-3.41% (inactive)
Cn1nc(C(F)(F)F)c2cc(NC(=O)OCC(C)(C)C)sc21	-6.85% (inactive)
COCCCNC(=O)C1CC(=O)N(c2ccc(C)cc2)C1 (stereo not drawn)	-2.9% (inactive)
O=C(NN1CCOCC1)c1cccc(F)c1	-3.15% (inactive)
Cc1ccc(S(=O)(=O)N2CCN(C(=O)CN3C(=O)NC(C)(c4ccc(Cl)cc4)C3=O)CC2)c(C)c1 (stereo not drawn)	-3.67% (inactive)
COc1ccc(C(=O)NC(=S)NNC(=O)c2c(-c3ccccc3)noc2C)cc1	44.6% (active)
CCOC(=O)c1nnn2c3ccccc3c(=O)n(C)c12	-1.59% (inactive)
COc1ccc(CCNC(=O)/C(C#N)=C2\N=C(NC(=O)c3cccs3)c3ccccc32)cc1	0.74% (inactive)
Cc1cc(NC(=O)CSc2nc3c(cc2C#N)CCCCC3)no1	-4.15% (inactive)
CCCNC(=O)CCn1nc(-c2ccccc2)c2ccccc2c1=O	-3.19% (inactive)
COc1cccc(NC(=O)N(C)C[C@@H]2Oc3ncc(Br)cc3C(=O)N([C@@H](C)CO)C[C@H]2C)c1	-2.37% (inactive)

Compound	activation
CC(=O)Oc1ccc(Cn2c(C)c(C(=O)NCc3ccc(C#N)cc3)sc2=O)cc1	33% (active)
FC(F)Oc1ccccc1C1CC(c2ccc(Br)s2)Nc2ncnn21 (stereo not drawn)	0.72% (inactive)
O=C(NNC(=S)NC(=O)c1cn(-c2ccccc2)nc1-c1ccccc1)c1ccncc1	16.6% (active)
C=CCNC(=S)N1CCc2[nH]c3ccccc3c2C1	2.34% (inactive)
CCOc1c(N2CCCCC2)c(=O)c1=O	-7.26% (inactive)
CN(CCO)C(=O)c1nc[nH]c1C(=O)N(C)Cc1ccccc1	-4.9% (inactive)
CCN(CC)c1ccc(/C=N/NC(=O)CNC(=O)c2cccs2)cc1	-4.5% (inactive)
COC(=O)c1ccc(CNC(=O)C2CCC(=O)N(Cc3cccc(F)c3)C2)cc1 (stereo not drawn)	-0.82% (inactive)
O=C1c2ccccc2NC(c2ccccn2)N1NS(=O)(=O)c1ccccc1 (stereo not drawn)	0.48% (inactive)
CCOc1ccc(Cn2nnc(C(=O)Nc3ccc(OC)cc3OC)c2N)cc1	17.4% (active)
Nc1ncnc2c1ncn2[C@@H]1O[C@H](C(=O)NS(=O)(=O)c2c(Cl)nc3sccn23)[C@@H](O)[C@H]1O	-1% (inactive)
CSc1nc2nc(-c3cccc(C(F)(F)F)c3)ccn2n1	-3% (inactive)
CCCCN1CC(COCc2ccccc2)OCCS1(=O)=O (stereo not drawn)	-4.53% (inactive)
Cc1ccc(-c2nnc(C)c(N3CC(C)OC(C)C3)n2)cc1 (stereo not drawn)	-3.38% (inactive)
O=C(COc1ccc(Cl)cc1)NC(=S)Nc1ccccc1N1CCOCC1	0.8% (inactive)
NC(=O)c1ccc(NC(=O)COC(=O)c2c3c(nc4ccccc24)/C(=C\c2ccc4c(c2)OCO4)CCC3)cc1	38.3% (active)
CCN(CC)c1ccc2oc(=O)c(C)nc2c1	49% (active)
CC(=NNC(=O)c1ccncc1)c1ccc(Cl)c(Cl)c1	-2.06% (inactive)
COc1ccc(Nc2nc(N)nc(CSC(=S)N3CCC(C)CC3)n2)cc1	-4.28% (inactive)
Cc1cccc(NC(=O)c2ccc3c(=O)n(CC4CCCO4)c(=S)[nH]c3c2)c1 (stereo not drawn)	-0.37% (inactive)
Cc1ccc(-c2nn(-c3ccccc3)cc2C(=O)NC2CCC(O)CC2)cc1 (stereo not drawn)	0.01% (inactive)

Compound	activation
Cc1ccc(N2C(=O)C3C4C=CC(CC4)C3C2=O)cc1Cl (stereo not drawn)	-1.43% (inactive)
Cc1nn(C)cc1N1C(=O)c2cccc3c(N)ccc(c23)C1=O	44.5% (active)
O=C1CCN(CCc2ccccc2)CCN1CCOc1ccccc1	-5.27% (inactive)
COc1cc(OC)cc(C(=O)N[C@H](C(=O)OCC(=O)NC(C)c2ccccc2)C(C)C)c1 (stereo partly drawn)	18.7% (active)
CCOc1ccc(CCNC(=O)COC(=O)c2c(OC)cccc2OC)cc1OCC	0.68% (inactive)
O=c1o[nH]c(-c2ccccc2)c1N=Nc1c(F)cccc1Cl	-2.19% (inactive)
Cc1ccc(-n2nc(C)c(/C=N/NC(=O)c3cccs3)c2Cl)cc1	16.7% (active)
O=C(Nc1cccc2c1CCCC2)C1CCN(C(=O)NC2CCCCC2)CC1	-2.08% (inactive)
CC1Cc2ccccc2N1CC(=O)Nc1ccc2c(c1)OC(F)(F)O2 (stereo not drawn)	-7.22% (inactive)
CCOC1=C2[C@@H](CN(S(=O)(=O)c3ccc(C)cc3)[C@H]2c2ccccc2F)[C@H]2C(=O)N(Cc3ccccc3)C(=O)[C@H]2C1	-5.09% (inactive)
Cc1cc(C)c(/C=C2\C(=O)Nc3ccccc32)[nH]1	26.4% (active)
CC1(C)CCc2nc(SCc3ccccc3)c(C#N)cc2C1	-1.01% (inactive)
c1ccc2c(c1)OCC(CNc1ncnc3nc[nH]c13)O2 (stereo not drawn)	134% (active)
CC(C)(C)OC(=O)N/N=C/c1cn(-c2ccccc2)nc1-c1cccnc1	24% (active)
Nc1nc(SCC(=O)NNc2c(Cl)cc(Cl)cc2Cl)n[nH]1	-4.83% (inactive)
CCOCc1nnc(NC(=O)CCC2CCCCC2)s1	-1.9% (inactive)
CCCN(C(=O)c1nc2nccc(C)n2n1)c1c(N)n(Cc2ccccc2)c(=O)[nH]c1=O	-3.03% (inactive)
COc1ccc(CN2C(=O)C(CC(=O)NCCCCc3ccccc3)CC(C(=O)N3CCOCC3)=C2C)cc1 (stereo not drawn)	3.01% (inactive)
CC(=O)OCCC(C)C	-3.12% (inactive)
COc1ccc(CCNC2=C(Cl)C(=O)N(Cc3ccccc3)C2=O)cc1OC	-3.94% (inactive)
